Sampled rows, rich in hits. Any-hit rate of the full collection: about 1.8%.
p-CIP stab down: p/CIP-EGFP fusion destabilizers, primary screen, fluorescence, F442A cells | decrease of EGFP signal, % at 10 µM | AID 1984, 2009 | 290,000 compounds, 0.01% hits | 16 h;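 active = EGFP signal decrease of at least 30% at 10 µM or well 3 SD below plate mean, unless failing retest; inactive = the rest, including hits failing retest or dose response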
PHOSPHO1 inh: PubChem AID 1565; recombinant PHOSPHO1, absorbance phosphatase assay; inhibition, % at 13.3 µM; 290,000 compounds, 1.1% hits; Phosphoethanolamine/phosphocholine phosphatase (Homo sapiens), Q8TCT1; in the data active = inhibition above about 60%
Target sequence (Q8TCT1 whole entry, looked up): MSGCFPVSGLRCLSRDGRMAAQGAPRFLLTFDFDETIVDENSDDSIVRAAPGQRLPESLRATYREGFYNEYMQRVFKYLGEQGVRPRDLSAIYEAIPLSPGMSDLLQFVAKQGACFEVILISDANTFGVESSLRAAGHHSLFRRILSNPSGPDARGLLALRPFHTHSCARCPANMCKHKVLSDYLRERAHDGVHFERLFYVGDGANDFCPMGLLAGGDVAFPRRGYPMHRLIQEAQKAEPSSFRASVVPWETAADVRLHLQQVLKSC
NadD block: inhibitors of S. aureus NadD, primary screen, biochemical, colorimetric, uHTS; Nicotinate-nucleotide adenylyltransferase NadD (Staphylococcus aureus N315); 360,000 compounds, 0.78% hits; inhibition, % at 20 µM; purified NadD enzyme, colorimetric absorbance read-out; in the data active = inhibition above about 26%
UBC9 SUMO inh: inhibitors of in vitro SUMOylation cascade, primary screen, biochemical, HTRF, uHTS; 290,000 compounds, 0.36% hits; HTRF SUMOylation assay, SAE1/SAE2 + UBC9; SUMO-conjugating enzyme UBC9 (Homo sapiens), P63279; inhibition, % at 35 µM; in the data active = inhibition above about 50%, passing the limit was not always enough
Target sequence (P63279 whole entry, looked up): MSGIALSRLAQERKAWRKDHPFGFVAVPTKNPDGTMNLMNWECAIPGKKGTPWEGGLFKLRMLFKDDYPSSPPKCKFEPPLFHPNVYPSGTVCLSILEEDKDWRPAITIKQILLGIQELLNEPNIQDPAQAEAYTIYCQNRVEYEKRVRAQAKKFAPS
A number is an active result; 0 = inactive; - = not tested or not shown.

SMILES	p-CIP stab down	PHOSPHO1 inh	NadD block	UBC9 SUMO inh
O=C1CC(N(CCc2ccccc2)C(=S)Nc2ccccc2)C(=O)N1c1ccc(Br)cc1 (centres undefined)	0	0	0	0
CCOc1ccc(CC(=O)Nc2sc(Cc3ccccc3)cc2C(N)=O)cc1OCC	0	97.4	0	0
O=[N+]([O-])c1ccc(C=NN2CCCCCC2)cc1	-	-	0	-
CC(C)N(C)c1ncnc2c1ncn2[C@H]1CN(CCN2CCOCC2)C[C@@H](CO)O1	-	-	0	-
Cc1cc(C(=O)Nc2ccc(S(=O)(=O)N3CCCC3)cc2)no1	0	62	0	0
Cc1cc(C)c(OCC(=O)OCCNC(=O)c2cccnc2)c(C)c1	0	0	0	0
c1csc(Cc2nn3c(-c4ccncc4)nnc3s2)c1	0	72	0	0
O=C(COc1ccc(F)cc1)N(Cc1cccc(Br)c1)C1CCS(=O)(=O)C1 (centres undefined)	0	65	0	0
CCOC(=O)C1(CC)CC(CSc2nc3ccccc3[nH]2)OC1=O (centres undefined)	0	0	0	0
CCCSc1ncnc2[nH]ncc12	-	-	0	-
Cc1ccccc1N1C(=O)CC(Sc2nnc(-c3ccccc3)o2)C1=O (centres undefined)	0	81.2	0	0
COc1ccc(N=C(C)C2C(=O)c3ccccc3C2=O)cc1	-	-	0	-
COCCCn1c(C(=O)N2CC(C)OC(C)C2)cc2c(=O)n3ccccc3nc21 (centres undefined)	0	0	0	54.3
COC(=O)c1ccc(OCC(=O)NC2CCCCCC2)cc1	0	62.6	0	0
CCc1ccc(NC(=S)N2CCCCCCC2)cc1	0	68	0	0
CC1(C(=O)NS(=O)(=O)c2ccc(Cl)cc2)CCN1C(=O)CCc1cccs1 (centres undefined)	-	-	0	-
CCCCOc1ccc(/C=C/C(=O)Nc2ccc(C(N)=O)cc2)cc1	0	0	0	51
C=CCn1c(NC(=O)c2ccc(Br)o2)c(C(=O)OCC)sc1=S	0	85	0	0
C[C@@H]1CN([C@@H](C)CO)C(=O)CCCn2nncc2CO[C@H]1CN(C)C(=O)Nc1ccc2c(c1)OCO2	-	-	0	-
COc1ccc(-c2ccc(C(=S)N3CCN(C(C)=O)CC3)o2)cc1	0	85	0	0
O=C(CCCN1C(=O)/C(=C/c2ccco2)SC1=S)Nc1cccc(C(=O)O)c1	0	0	0	64
O=C(CN1C(=O)/C(=C2/SC(=S)N(CCS(=O)(=O)O)C2=O)c2ccccc21)Nc1cccc(C(F)(F)F)c1	-	-	34	-
COc1ccc(NC(=S)NNC(=O)C(C)n2nc(C)c([N+](=O)[O-])c2C)cc1 (centres undefined)	0	68.4	0	0
O=Cc1ccc(-c2c(-c3ccccc3)oc3c2C(OCCCCO)CCC3)o1 (centres undefined)	-	-	0	-
CCCCN1C(=O)C(CC(=O)NCc2ccco2)CC(C(=O)N(C(C)C)C(C)C)=C1C (centres undefined)	-	-	0	-
SMILES	p-CIP stab down	PHOSPHO1 inh	NadD block	UBC9 SUMO inh
Nc1nc2c(s1)C(=O)CC(c1ccccc1)C2 (centres undefined)	0	60	0	0
O=C(Nc1nnc(-c2ccccc2SCc2ccccc2F)s1)Nc1ccccc1F	0	0	0	52.4
c1csc(-c2nn3c(-c4ccncc4)nnc3s2)c1	0	0	-	0
NC(=O)CC(NC(=O)Cc1cccc2ccccc12)c1ccc(NC2CCCCCCC2)c([N+](=O)[O-])c1 (centres undefined)	0	0	0	0
CC[n+]1c(C)sc2c(C)cc(C)cc21	0	0	0	0
CCc1nc2ccc(C(=O)N3CCN(S(=O)(=O)CC)CC3)cn2c1N(CC)Cc1cccc(Br)c1	-	-	0	-
CC12CC(c3ccccc3O1)N(C(=O)c1ccco1)C(=S)N2c1ccc(F)cc1 (centres undefined)	0	71.1	0	0
CCOC(=O)C1=NN(c2ccccc2)C2(S1)SC(C(C)=O)=C(C)N2c1ccccc1 (centres undefined)	0	0	0	0
CCC(=O)Nc1nc2ccc3sc(C)nc3c2s1	0	64.3	0	0
N#CCOc1ccc2oc(-c3ccco3)cc(=O)c2c1	0	0	-	52
c1ccc(-c2nn3c(-c4ccccc4)nnc3o2)cc1	-	-	0	-
CCc1ncc(C(O)c2ccc(Cl)cc2)n1Cc1ccccc1 (centres undefined)	-	-	0	-
N/C(=N\OS(=O)(=O)c1ccc(Cl)cc1)c1ccccn1	0	0	0	0
CC1(C(=O)Nc2ccc3c(c2)OCCO3)CCN1C(=O)Cc1ccc(-c2ccccc2)cc1 (centres undefined)	-	-	0	-
CCOC(=O)COn1c(-c2cccc(Cl)c2)nc2ccc([N+](=O)[O-])cc21	0	65	0	0
COc1cccc(N=Nc2ccc(O)c3ncccc23)c1	0	0	34.3	0
CC1(C)Cc2c(sc3c2c(=N)n(Cc2ccco2)c(=O)n3CC(=O)Nc2ccccc2)CO1	0	0	0	0
CCOc1cc2[nH]c(=S)n(Cc3ccc(C(=O)NCCCOC)cc3)c(=O)c2cc1OCC	0	0	0	0
OC[C@@H]1CN(Cc2ccncc2)C[C@H](n2cnc3c(N4CCOCC4)ncnc32)O1	-	-	0	-
CC(C)C(C(=O)O)N1C(=O)/C(=C/C=C/c2ccco2)SC1=S (centres undefined)	0	0	45.8	75.5
CCCCCCCCN1C(=O)[C@H](CC(=O)NCCCOC)C[C@@]2(C(=O)OCC)CCCC=C12	-	-	0	-
Cc1cc2nc(-c3ccccc3)c(Cc3ccsc3)n2c(C)c1Br	-	-	0	-
COc1cc(C2CC(=O)N3CN(c4ccccc4C)CSC3=C2C#N)cc(OC)c1OC (centres undefined)	0	88	-	0
CC1(C)CC(=O)C(Sc2nnc(-c3ccc(O)cc3)n2CC2CCCO2)C(=O)C1 (centres undefined)	0	85.4	0	0
c1ccc2c(c1)oc1c(NCCCn3ccnc3)ncnc12	0	72	0	0
SMILES	p-CIP stab down	PHOSPHO1 inh	NadD block	UBC9 SUMO inh
Cc1cc(C)nc(/N=c2/ssnc2Cl)c1	0	0	0	0
Cc1nn(-c2ccccc2)c(Cl)c1/C=N/Nc1ccc(S(=O)(=O)Nc2ccccc2C(=O)O)cc1[N+](=O)[O-]	0	0	0	62.3
COc1ccc(/C=N/NC(=O)c2c(-c3ccccc3)noc2C)cc1	0	0	0	0
COC1=C/C(=C/c2c(N)n3nc(-c4ccc(C)cc4)sc3nc2=O)C=CC1=O	0	0	35	0
COc1ccc(OC)c(C2CC(=O)N3CN(c4ccccc4F)CSC3=C2C#N)c1 (centres undefined)	0	86	0	0
CCCNC(=O)CCCCn1c(=S)[nH]c2c([nH]c3ccc(OC)cc32)c1=O	0	0	0	0
COC(=O)c1cc(C(=O)c2cc(F)ccc2O)cn2c(=O)c3c(C)c(C)sc3nc12	0	0	0	0
Cc1[nH]n(C(N)=S)c(=O)c1N=Nc1cccc(Cl)c1	0	0	0	0
CCc1nc2ccc(C(=O)NCCCn3ccnc3)cn2c1N(C)CCC(C)C	-	-	0	-
Cc1ccc(C(=O)CSc2nnc(-c3ccc4[nH]c(C)c(C)c4c3)o2)cc1C	0	74.2	0	0
